Measurements from PubChem BioAssay (NCI).
Compounds without any hit were thinned out: in the full panel of roughly 83,000, 20% have a hit.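 A percent growth of 40 corresponds to 60% growth inhibition; 0 means no net growth; -100 means all cells died. Active threshold: below 10.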 Unmarked numbers belong to inactive results. Calls of active or inactive are those of the source.

What was measured:
Assay in all cases: NCI-60 one-dose screen, 48 h (100 = growth as untreated, 0 = no growth, -100 = all killed)
Settings in all cases: 10 µM unless noted
[1] = system: RPMI-8226 leukemia
[2] = system: OVCAR-8 ovarian
[3] = system: OVCAR-5 ovarian
[4] = system: OVCAR-4 ovarian
[5] = system: SK-OV-3 ovarian
[6] = system: IGROV1 ovarian
[7] = system: OVCAR-3 ovarian
[8] = system: HS 578T breast
[9] = system: NCI/ADR-RES ovarian

SMILES	growth [1]	growth [2] [%]	growth [3]	growth [4]	growth [5] [%]	growth [6]	growth [7]	growth [8]	growth [9]
CCCCN1C=CCN(CCCC)C1	37.9%	44.2	82.7%	42.6%	84.2	46.4%	13.1%	88.9%	108%
CCCCNC(=O)Oc1ccc(/C(=C(\C)c2ccccc2)c2ccc(OCCN3CCCCC3)cc2)cc1	42.7%	71.9	89.5%	75.4%	71.6	76.9%	64.7%	56.9%	63.1%
CN(CCN(C)c1ccc(C(=N)N)cc1)c1ccc(C(=N)N)cc1	46.8%	107	90.9%	98%	140	26%	87.9%	108%	104%
COc1cc(C=O)ccc1OC1OC(COC(C)=O)C(OC(C)=O)C(OC(C)=O)C1OC(C)=O (stereo unspecified)	92.1%	102	103%	103%	103	113%	104%	104%	103%
O=C1CC(=O)OC(c2ccc([N+](=O)[O-])cc2)O1	14.1%	11.6	-3.68% (active)	24.6%	89.6	-59.6% (active)	-60.6% (active)	13.1%	-44.3% (active)
O=C1Nc2ccccc2/C1=C\c1c(-c2ccccc2)nc2ccccn12	66%	68.9	68.2%	78.8%	30.5	46.3%	11.9%	69.5%	-11.1% (active)
Cc1nc2sccn2c1-c1cn2ccsc2n1	65%	96	87.7%	70.8%	94.9	14.3%	85.8%	87%	98%
CC(=O)Nc1ccc(-n2cnc3cc(-c4ccc(OCCN5CCCCC5)cc4)ccc32)cc1	54%	87.1	104%	82.6%	139	97.4%	98.4%	95.3%	97.2%
CCOC(=O)C1=C(CCl)NC(=O)NC1c1ccc2c(c1)OCO2 (stereo unspecified)	15.3%	45.7	24.6%	32.5%	81.8	37.2%	24.8%	71.9%	58.6%
Cc1ccc(-c2nc3ccccn3c2/C=C2/C(=O)Nc3cc(Cl)ccc32)cc1	93.6%	91.7	101%	74.7%	94.4	81.3%	93.7%	101%	27%
CCN1C(=O)/C(=C/C(=O)OC)S/C1=N\NC(=O)c1cc2ccc1/C=C\c1ccc(cc1)/C=C\2	-14.3% (active)	92.6	100%	89.6%	125	88.4%	92.9%	99%	86.5%
COc1cc2oc(-c3cccc(C(=O)Nc4ccc(Cl)cc4)c3)cc(=O)c2c(O)c1OC	70%	16.3	79.1%	-30.4% (active)	58.3	54%	30.4%	6.66% (active)	37.3%
COc1cc(/C=C2\COc3ccc(-c4ccccc4)cc3C2=O)cc(OC)c1	3.36% (active)	56.2	106%	63.8%	108	90.8%	–	92.9%	61%
COc1cc(CC(=O)n2ncc3ccc(N)cc32)cc(OC)c1OC	100%	104	91.9%	88.4%	95.6	90.7%	–	103%	90.1%
Cc1nc2ccc(Cl)cn2c1-c1nnc(SCc2ccc([N+](=O)[O-])cc2)o1	81.9%	36.8	83.7%	32.5%	–	–	66.8%	45.6%	36.1%
Cc1cc2c(c(C)c1Cl)C(=O)/C(=C/c1ccc(O)c(O)c1)O2	–	99.8	117%	96.3%	–	96.9%	109%	94%	104%
N#CC(C(=O)/C(=N/NC(=O)c1ccccc1O)C(C#N)c1ccccc1)c1ccccc1 (stereo unspecified)	–	52.3	91.2%	58.8%	45.9	37.7%	68.7%	24.1%	44.5%
O=C1Nc2ccccc2/C1=C\c1c(-c2ccc(F)cc2)nc2ccccn12	94.8%	86.8	77.5%	83.9%	62.7	57.1%	–	91.5%	35.4%
CC1(C)NCCC[C@]2(C)[C@H]3CC[C@@H]4[C@H]5[C@H](C(=O)/C=C/c6ccco6)CC[C@]5(CO)CC[C@@]4(C)[C@]3(C)CC[C@@H]12	44.2%	95.2	101%	79.9%	93.1	–	92.6%	86.8%	95.2%
O=C1/C=C/[C@@H](O)[C@@H]2C[C@@H](O)C[C@H]2/C=C/CCC[C@H](CCc2ccc3ncccc3c2)O1	17.7%	18	27.5%	14.3%	17.5	–	-17.5% (active)	41%	2.87% (active)
O=C1C=CC(=O)N1c1cccc(Cl)c1	95.6%	107	111%	–	108	117%	90.1%	113%	98.3%
Cc1nnc2c(Cc3ccccc3)nc3ccccc3n12	93.2%	104	90.7%	–	99.1	121%	94%	104%	87.4%
CCCCC/C=C/C(C)=C/C1CC(C)C/C=C/CCC(O)C(OC(N)=O)CCC(C)CC(O)C(C)C(=O)O1 (stereo unspecified)	56.3%	98.5	102%	107%	111	–	129%	94%	96%
C=CCn1c(-c2ccc(-c3nc4ccc(C)cc4[nH]3)cc2)n[nH]c1=S	–	94.4	101%	90.4%	–	97.9%	112%	102%	108%
